TLR4-MyD88 BLA: inhibitors of TLR4-MyD88 association in cells, primary screen, cell-based, HeLa CL3-4, BLA complementation, FRET ratio; 200,000 tested, 0.18% active; inhibition, % at 8.4 µM; HeLa CL3-4 TLR4/MyD88 BLA complementation; in the data active = inhibition above about 25%;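 also: 0% = vehicle and 100% = reference inhibitor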
Myeloid diff 2: induction of myeloid progenitor differentiation, primary screen, cell-based, flow cytometry, MLPCN library; ER-HoxA9 myeloid progenitors, lysozyme-GFP differentiation; calls only at 10 µM; 360,000 tested, 1% active;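 active = normalized GFP-positive differentiation at or above the plate's own cutoff, the solvent-only control mean plus 3 SD; inconclusive = no clear call, values can overlap the other calls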;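 also: cells exposed to compound for four days before flow analysis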
ABCB6 inh MLPCN: ABCB6 transporter inhibitors, primary screen, K562-ABCB6 cells, flow cytometry, MLPCN library. 360,000 tested, 0.19% active. fluorescence ratio to DMSO, % at 10 µM. K562-ABCB6 porphyrin accumulation, 1 h; active compounds read low. AID 602162, 2011;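 active = fluorescence ratio to DMSO below 75%, the collection mean minus 3 SD; inconclusive = too few cells collected in the well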;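 also: signal is porphyrin accumulated inside mitochondria; 100% equals median channel fluorescence of DMSO control wells; lower ratio means ABCB6 inhibition with less porphyrin fluorescence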
TLR9-MyD88 inh: inhibitors of TLR9-MyD88 association in cells, primary screen, cell-based, CHO, BLA complementation, fluorescence; inhibition, % at 4.98 µM; CCF4 FRET ratio; Toll-like receptor 9 (Homo sapiens) + Myeloid differentiation primary response protein …; 340,000 tested, 0.21% active;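 active = inhibition above the mean over all tested compounds plus 3 SD, cut at about 21% in these data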;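 also: 0% = DMSO only wells and 100% = clavulanate BLA inhibitor control wells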
Target sequence (Q99836 whole entry, looked up): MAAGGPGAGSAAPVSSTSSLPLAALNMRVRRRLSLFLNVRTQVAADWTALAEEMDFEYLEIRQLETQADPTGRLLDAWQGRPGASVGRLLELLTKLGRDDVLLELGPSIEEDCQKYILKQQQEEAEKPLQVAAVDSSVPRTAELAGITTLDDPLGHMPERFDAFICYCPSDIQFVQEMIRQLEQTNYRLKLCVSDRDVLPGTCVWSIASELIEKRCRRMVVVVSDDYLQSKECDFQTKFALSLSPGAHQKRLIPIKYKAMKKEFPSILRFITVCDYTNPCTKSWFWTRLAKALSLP
Target sequence (Q9NR96 whole entry, looked up): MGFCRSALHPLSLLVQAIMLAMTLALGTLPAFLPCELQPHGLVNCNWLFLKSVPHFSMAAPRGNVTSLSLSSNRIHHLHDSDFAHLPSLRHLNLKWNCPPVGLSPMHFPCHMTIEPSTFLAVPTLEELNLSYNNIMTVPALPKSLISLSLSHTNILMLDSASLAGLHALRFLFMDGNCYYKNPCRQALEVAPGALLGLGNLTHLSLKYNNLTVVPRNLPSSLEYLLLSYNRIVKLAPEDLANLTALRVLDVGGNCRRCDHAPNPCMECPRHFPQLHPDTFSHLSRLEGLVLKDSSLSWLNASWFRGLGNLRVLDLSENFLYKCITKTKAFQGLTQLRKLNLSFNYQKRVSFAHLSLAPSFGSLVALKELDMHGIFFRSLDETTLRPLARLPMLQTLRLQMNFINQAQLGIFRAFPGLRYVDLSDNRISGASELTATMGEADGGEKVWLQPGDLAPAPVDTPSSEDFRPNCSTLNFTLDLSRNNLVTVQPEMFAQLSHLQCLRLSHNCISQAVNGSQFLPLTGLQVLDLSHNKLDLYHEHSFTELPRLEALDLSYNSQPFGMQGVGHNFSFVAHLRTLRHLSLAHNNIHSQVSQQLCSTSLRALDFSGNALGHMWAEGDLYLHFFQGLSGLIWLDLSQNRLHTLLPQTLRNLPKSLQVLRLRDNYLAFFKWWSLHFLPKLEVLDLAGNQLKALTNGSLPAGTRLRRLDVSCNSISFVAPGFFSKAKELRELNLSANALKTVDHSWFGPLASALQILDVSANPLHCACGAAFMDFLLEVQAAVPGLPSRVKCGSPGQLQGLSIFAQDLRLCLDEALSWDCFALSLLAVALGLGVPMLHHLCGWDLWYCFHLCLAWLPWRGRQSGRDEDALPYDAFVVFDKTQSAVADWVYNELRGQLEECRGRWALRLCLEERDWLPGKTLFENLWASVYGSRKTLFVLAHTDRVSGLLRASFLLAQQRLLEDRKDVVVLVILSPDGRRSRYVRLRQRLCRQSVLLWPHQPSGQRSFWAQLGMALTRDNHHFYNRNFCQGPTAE
NOD2-RIPK2 inh: NOD2-RIPK2 binding disruptors in cells, primary screen, fluorescence, CHO cells, BLA complementation; Receptor-interacting serine/threonine-protein kinase 2 (Homo sapiens), O43353; CCF4 ratio; inhibition, % at 4.98 µM; 360,000 tested, 0.38% active; in the data active = inhibition above about 21%;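 also: 0% = vehicle only and 100% = reference blocker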
TLR4-MyD88 conf: TLR4-MyD88 association inhibitors, retest, confirmation, cell-based, HeLa CL3-4, BLA complementation, FRET ratio; shares compounds with TLR4-MyD88 BLA; CCF4 FRET ratio; inhibition, % at 8.4 µM; 350 tested, 50% active; AID 941, 2007;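 active = mean inhibition across three repeat runs above about 25% carried over from the earlier screen, limit read from the data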;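 also: plate controls were DMSO only for no effect and clavulanic acid blocking BLA at full dose for full effect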
BLA inhibitor ct: inhibits beta-lactamase activity, counter-screen to TLR4-MyD88 binding inhibitors | shares compounds with TLR4-MyD88 BLA | HeLa BLA reporter, CCF4 FRET ratio | inhibition, % at 8.4 µM | 350 tested, 63% active;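 active = mean inhibition over three repeats above about 26% taken from the earlier screen, limit read from the data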;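 also: HeLa cells stably expressing beta-lactamase reporter as counterscreen for TLR4-MyD88 inhibitors; 0% = DMSO and 100% = clavulanic acid full inhibition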
An asterisk follows results filed as active; i = inactive; ? = inconclusive; . = no result given; + = active, no number. Compounds with a hit are over-represented: about 1.7% of the library has one in this group of screens.

SMILES	TLR4-MyD88 BLA	Myeloid diff 2	ABCB6 inh MLPCN	TLR9-MyD88 inh	NOD2-RIPK2 inh	others
CCCCc1ccc(NC(=S)N2CCN(c3ccccn3)CC2)cc1	.	i	100	-10	-4
COc1ccccc1NS(=O)(=O)c1cc([N+](=O)[O-])ccc1N/N=C/c1c(C)[nH]c2ccccc12	36*	+	925	11	17	TLR4-MyD88 conf=22;BLA inhibitor ct=45*
CC(=O)Nc1ccc(-c2ccnc3c2CC(C)(C(=O)Nc2ccccc2)O3)cc1 (centres undefined)	.	i	120	.	-4
CCOC(=O)c1ccccc1NC(=O)COC(=O)CSC(C)C(=O)Nc1cc(C)on1 (centres undefined)	.	i	97	-2	-3
O=[N+]([O-])c1ccc(N/N=C/c2c[nH]c3ccccc23)c(S(=O)(=O)Nc2ccc(Cl)cc2)c1	57*	+	398	3	-4	TLR4-MyD88 conf=43*;BLA inhibitor ct=65*
CCN1CCN(Cc2ccc(NC(=O)c3ccc(C)c(NC(=O)c4nccn4C)c3)cc2C(F)(F)F)CC1	.	i	102	-8	-4
CN1CCN(S(=O)(=O)c2cc([N+](=O)[O-])ccc2N/N=C/c2ccc(Cl)cc2)CC1	-9	i	103	-1	5
C=CCC1(CC=C)CCCN1C(=O)C1CCC(=O)N(CCc2ccccc2)C1 (centres undefined)	.	i	101	-1	-2
CCCCCN1C(=O)/C(=C/c2c(N3CCc4ccccc4C3)nc3ccccn3c2=O)SC1=S	.	+	839	-4	-2
O=CNC1(c2ccccc2)CCCCC1	.	i	89	-3	4
Cc1ccc(/C=N/NC(=O)c2ccc(NC(=O)c3ccc(Cl)cc3)cc2)o1	.	i	102	-6	-2
Cn1nnnc1Sc1ncnc2scc(-c3ccccc3)c12	6	.	91	5	7
CCCCN(C(=O)CNC(=O)c1ccco1)C(C(=O)NC1CCCCC1)c1cccnc1 (centres undefined)	.	i	94	1	-2
O=C(NCc1ccccc1)/C(=C\c1ccccc1)NC(=O)c1ccco1	.	i	93	-3	-6
CC(=O)Oc1ccc2c(c1)Oc1cc(OC(C)=O)ccc1C21OC(=O)c2ccccc21	63*	+	.	71*	76*	TLR4-MyD88 conf=70*;BLA inhibitor ct=93*
O=C(N/N=C1\CCc2ccccc21)c1ccncc1	-10	i	92	-1	-6
Cc1ccc(OCc2cccc(S(=O)(=O)N(C)C)c2)c([N+](=O)[O-])n1	.	i	93	-5	4
Nc1cccc(N2C(=O)c3cccc4c(N)ccc(c34)C2=O)c1	.	+	148	7	5
COc1ccc(NC(=O)CN(C)C(=O)CCNS(=O)(=O)c2ccc(Br)cc2)cc1	.	i	101	-5	-10
CCCn1c(=O)[nH]c(=O)c2c1nc(-c1ccccc1OC(F)F)n2CCOC	26*	i	94	-1	-9	TLR4-MyD88 conf=2;BLA inhibitor ct=-3
Cc1ccc(Cn2ccc(NC(=O)c3cc4nc5c(c(C(F)(F)F)n4n3)CCc3ccccc3-5)n2)cc1	10	.	.	.	.
O=c1c2cc(F)ccc2sn1-c1ccc(F)cc1	.	i	100	16	19
Cc1nn2c(COc3ccc(NC(=O)c4ccccc4Cl)cc3)nnc2c2ccccc12	0	+	93	-3	-1
CC(C)CN(C(=O)c1ccc2c(c1)OCCO2)c1c(N)n(Cc2ccccc2)c(=O)[nH]c1=O	.	i	96	-5	-8
COc1cccc(CC(=O)Nc2nccs2)c1	26*	i	102	-2	1	TLR4-MyD88 conf=-6;BLA inhibitor ct=6
SMILES	TLR4-MyD88 BLA	Myeloid diff 2	ABCB6 inh MLPCN	TLR9-MyD88 inh	NOD2-RIPK2 inh	others
COc1cc(-c2cnc3c(NC=O)cc(-c4ccc(N5CCN(C)CC5)cc4)cn23)cc(OC)c1OC	.	?	108	.	-11
CC1CCN(S(=O)(=O)c2ccc(NC(=O)CCNC(=O)c3ccc(Cl)cc3)cc2)CC1	.	i	101	4	-13
O=C1CN(CC(=O)Nc2cccc(Cl)c2Cl)c2ccccc2N1	-15	+	120	4	4
COc1ccc(C2CC(c3ccc(Cl)cc3)=NN2c2ccc(S(N)(=O)=O)cc2)cc1 (centres undefined)	.	i	99	-139	-62
CC(=O)N(/N=C1\Sc2ccccc2C1=O)c1ccc(C)cc1C	-14	+	274	-12	7
O=C(Nc1cccc2ncccc12)c1ccc(OCc2ccccc2)cc1	7	i	95	-8	2
Clc1nc(CN2CCCCC2)nc2sc3c(c12)CCCC3	6	i	100	4	17
COCCN=C1N[C@@H](c2ccc(Br)cc2)C(C(=O)OC)=C(C)N1Cc1ccccc1	.	+	97	8	6
COc1ccc(C(=O)Nc2ccccc2C(=O)NCCN2CCOCC2)cc1OC	.	+	98	0	-4
CCCCOC(=O)CSc1nnc(-c2cc(OC)c(OC)c(OC)c2)o1	26*	i	97	-1	-2	TLR4-MyD88 conf=17;BLA inhibitor ct=-8
Cc1nc(NCc2ccccn2)c2c3c(sc2n1)CCCC3	-19	+	132	16	-2
O=C(Nc1ccc(NC(=O)C2CC2)cn1)c1ccccc1	.	i	101	0	-2
CC1(C(=O)NS(=O)(=O)c2ccccc2Cl)CCN1C(=O)CC1CC1 (centres undefined)	.	i	98	.	7
N#C/C(=C\c1ccccn1)c1nc2ccccc2s1	8	+	941	9	7
O=C(OCn1ncc(Cl)c(Cl)c1=O)c1ccc(F)cc1	27*	.	.	.	.	TLR4-MyD88 conf=29*;BLA inhibitor ct=6
COc1ccc(-c2sc3cc(OC)ccc3c2-c2ccc(OCCN3CCCCC3)cc2)cc1	.	+	102	.	4
CC(=O)C1=C(C)NC(SCC(=O)c2ccc(-c3ccccc3)cc2)=C(C#N)C1c1cccnc1 (centres undefined)	31*	.	.	.	.	TLR4-MyD88 conf=20;BLA inhibitor ct=36*
O=C1/C(=C\c2ccc(O)cc2)SC(=S)N1Cc1ccccc1	.	+	125	9	6
COc1ccc(NC(=O)Cn2nnc(C(=O)NCc3cccs3)c2N)cc1OC	.	i	92	10	5
CCOC(=O)COn1c(=O)c(=O)n(O)c2ccccc21	1	i	104	-11	-1
COC(=O)Nc1sc2c(c1C(N)=O)CCCCCC2	26*	i	91	2	-4	TLR4-MyD88 conf=-12;BLA inhibitor ct=-8
O=c1c(Cl)c(Cl)cnn1Cc1ccc(F)cc1	27*	?	98	11	17	TLR4-MyD88 conf=16;BLA inhibitor ct=7
O=C(NNC(=O)c1ccc([N+](=O)[O-])o1)c1ccccc1	12	+	90	1	-1
